Assay results published in PubChem BioAssay (Tox21).
Records with an inconclusive call do not appear. A call without a number means that no potency is given here. Activity calls are given as the source filed them. The call rests on the fitted dose curve; in most records, active means well fitted inhibition curve with a large enough effect in the repeat runs; inconclusive means weak or mixed curves; inactive means flat fitted curve, though single readings scatter.

test: qHTS assay to identify small molecule HDAC inhibitors (AID 1259364); conditions: HCT-116 HDAC-Glo I/II luminescence, 2 h; series mostly up to 92.4 µM; further: top concentration of the series differs between compounds; nearly all actives have a fitted effect of over 45% in size
From the text: U.S. Tox21 Program National Center for Advancing Translational Sciences [NCATS] NIH Chemical Genomics Center [NCGC] U.S. Environmental Protection Agency [EPA] National Institutes of Environmental Health Sciences [NIEHS] National Toxicology Program [NTP] U.S. Food and Drug Administration [FDA] Tox21 Assay Overview: Histone deacetylases (HDACs) are a group of epigenetic enzymes that regulate gene expression by histone deacetylation. HDACs are capable of introducing epigenetic modifications and such aberrations contribute to the onset and progression of several human diseases, thus making HDACs a popular therapeutic target. For identifying endogenous class I/II HDAC inhibitors a homogenous, luminogenic HDAC I/II cell based assay was used to measure the relative activity of class I and II HDACs from cells. Wild type HCT-116 cells were used to screen Tox21 libraries for identifying class I/II HDAC inhibitors.
Tox21 Assay Protocol Summary: HCT-116 cells were dispensed at 1,500 per well in 5uL of culture medium into white solid bottom 1536-well plates (Greiner Bio-One, Monroe, NC) using a Multidrop Combi (Thermo Scientific, Waltham, MA) dispenser. The assay plates were incubated at 37 C and 5% CO2 for an overnight, and then 23nL of compounds dissolved in DMSO and positive control were transferred using a Pintool station (Wako, San Diego, CA). The assay plates were incubated at 37C and 5% CO2 for 2hr. After compound treatment, 4uL of HDAC-Glo reagent (Promega Corporation, Madison, WI) was added to each well of the assay plates using Flying Reagent Dispenser (FRD, Aurora Discovery, San Diego, CA) and incubated the assay plates at room temperature for 30min. The luminescence signal was quantified using a ViewLux plate reader (Perkin Elmer, Shelton, CT).

Row | Compound | Potency
1 | O=CN1CCCCC1 | inactive
2 | CC1(C)C(=O)C(C)(C)C1=O | inactive
3 | CC(C)(O)c1ccc(C(C)(C)O)cc1 | inactive
4 | BrCCOc1ccccc1 | inactive
5 | O=c1[nH]c(=O)c2cn[nH]c2[nH]1 | inactive
6 | C=CCCCCCCCCOC(C)=O | inactive
7 | N#Cc1ccccc1C#N | inactive
8 | Clc1cc(Cl)c(Cl)c(Cl)c1Cl | inactive
9 | CCN(CC)CC(=O)Oc1ccc(NC(C)=O)cc1 | inactive
10 | CC(CC(=O)Cl)CC(C)(C)C (stereo not given) | inactive
11 | N=C(N)S(=O)O | inactive
12 | C=C(C)C(=O)OCCOC1CC2CC1C1C=CCC21 (stereo not given) | inactive
13 | CC(C)OC(=O)C(C(=O)OC(C)C)=C1SC=CS1 | inactive
14 | CC(C)c1cc(C(C)C)cc(C(C)C)c1 | inactive
15 | CC(=O)OC/C=C(/C)CCC=C(C)C | inactive
16 | Cc1ccc(Br)cc1 | inactive
17 | C=CC(=O)OCCOCCOCC | inactive
18 | CC(=O)OCC(=O)[C@@]1(O)CC[C@H]2[C@@H]3CCC4=CC(=O)C=C[C@]4(C)[C@H]3[C@@H](O)C[C@@]21C | inactive
19 | Cc1ccccc1C#N | inactive
20 | Cc1cccc(N)n1 | inactive

Row | Compound | Potency
21 | CCC(C)c1nccnc1OC (stereo not given) | inactive
22 | CC1(C)CC(N)CC(C)(C)N1 | inactive
23 | O=C(OOC(=O)c1ccccc1)c1ccccc1 | inactive
24 | C=CC(=O)OCC[N+](C)(C)C | inactive
25 | COc1ccc(Cl)cc1C | inactive
26 | CN1C(CCl)Nc2cc(Cl)c(S(N)(=O)=O)cc2S1(=O)=O (stereo not given) | inactive
27 | CCCCC(CC)CCC(CC(C)C)OS(=O)(=O)O (stereo not given) | inactive
28 | NS(=O)(=O)c1cc2c(cc1C(F)(F)F)NCNS2(=O)=O | inactive
29 | O=C(O)Cc1ccccc1Oc1ccc(Cl)cc1Cl | inactive
30 | O=C(O)P(=O)(O)O | inactive
31 | Clc1ccc2c(c1)Nc1ccccc1S2 | inactive
32 | CCCCCCCOC(C)=O | inactive
33 | CC(=O)c1ccc(O)c(C(N)=O)c1 | inactive
34 | CC(CN1CC(=O)NC(=O)C1)N1CC(=O)NC(=O)C1 (stereo not given) | inactive
35 | C=CC(C)(CCC=C(C)C)OC(=O)C(C)C (stereo not given) | inactive
36 | COC(=O)c1ccc(C(=O)O)cc1 | inactive
37 | CCN(CC)CC | inactive
38 | Nc1cc(S(=O)(=O)O)ccc1O | inactive
39 | CC(=O)c1ccc2ccc3ccccc3c2c1 | inactive
40 | CC(C)C[P+](C)(CC(C)C)CC(C)C | inactive
